What all share (test): DAPPL (digital affinity profiling via proximity ligation, sequencing); 10 mM Tris-HCl pH 7.5, 50 mM NaCl, 1 mM DTT, 4% glycerol, room temperature, 30 min; GST-TFs on glutathione beads, 16-mer random dsDNA library, 0.1% formaldehyde crosslink after washing; high values mean tight binding
Settings in all cases: protein: recombinant; tags: N-terminal GST; dsDNA, one strand shown

For test [1], the target named is T1, FLI1 (Homo sapiens, UniProt Q01543 1-452).
T1 sequence: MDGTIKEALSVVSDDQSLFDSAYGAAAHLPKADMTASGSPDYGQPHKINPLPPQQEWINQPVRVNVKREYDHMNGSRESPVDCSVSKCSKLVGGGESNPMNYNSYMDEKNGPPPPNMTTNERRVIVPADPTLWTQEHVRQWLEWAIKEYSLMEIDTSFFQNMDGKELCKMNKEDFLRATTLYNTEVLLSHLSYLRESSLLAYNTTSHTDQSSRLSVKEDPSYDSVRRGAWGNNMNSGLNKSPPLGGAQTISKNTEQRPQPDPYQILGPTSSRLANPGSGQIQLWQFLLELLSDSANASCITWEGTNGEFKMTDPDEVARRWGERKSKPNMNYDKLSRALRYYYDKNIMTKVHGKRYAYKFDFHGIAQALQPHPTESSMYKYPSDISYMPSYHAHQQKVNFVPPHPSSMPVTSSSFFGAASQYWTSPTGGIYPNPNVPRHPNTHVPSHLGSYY
In short, it runs like this: (§1)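 A tag-only sample was pooled with DNA-barcoded human transcription factors that had been expressed in yeast as GST fusions and captured on glutathione beads. The pools were incubated for 30 min at room temperature with 200 nmole of a random double-stranded 16-mer DNA library in Tris/NaCl/DTT/glycerol buffer, then washed, crosslinked with 0.1% formaldehyde, proximity-ligated (BsaI/T4 ligase, 1 h, 37 °C), PCR-amplified and sequenced on an Illumina NextSeq500. Binding signal is each hexamer's read frequency for a factor divided by its frequency for the tag-only sample.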

Test [2] deals with T2, ELK1 (Homo sapiens, UniProt P19419 1-428).
T2 sequence: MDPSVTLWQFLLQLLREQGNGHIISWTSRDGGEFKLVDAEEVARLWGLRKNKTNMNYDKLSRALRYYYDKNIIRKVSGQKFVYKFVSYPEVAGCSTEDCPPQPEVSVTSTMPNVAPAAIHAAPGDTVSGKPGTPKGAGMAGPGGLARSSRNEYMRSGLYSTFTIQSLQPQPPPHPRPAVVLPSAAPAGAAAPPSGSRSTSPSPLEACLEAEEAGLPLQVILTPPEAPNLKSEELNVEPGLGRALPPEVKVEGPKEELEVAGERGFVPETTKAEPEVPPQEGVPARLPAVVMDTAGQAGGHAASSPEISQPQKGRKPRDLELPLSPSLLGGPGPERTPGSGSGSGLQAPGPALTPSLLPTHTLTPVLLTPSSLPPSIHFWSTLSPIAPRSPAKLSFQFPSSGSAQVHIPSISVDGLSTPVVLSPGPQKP
The essentials: as §1

Test [3] concerns the target T3, GABPA (Homo sapiens, UniProt Q06546 1-454).
T3 sequence: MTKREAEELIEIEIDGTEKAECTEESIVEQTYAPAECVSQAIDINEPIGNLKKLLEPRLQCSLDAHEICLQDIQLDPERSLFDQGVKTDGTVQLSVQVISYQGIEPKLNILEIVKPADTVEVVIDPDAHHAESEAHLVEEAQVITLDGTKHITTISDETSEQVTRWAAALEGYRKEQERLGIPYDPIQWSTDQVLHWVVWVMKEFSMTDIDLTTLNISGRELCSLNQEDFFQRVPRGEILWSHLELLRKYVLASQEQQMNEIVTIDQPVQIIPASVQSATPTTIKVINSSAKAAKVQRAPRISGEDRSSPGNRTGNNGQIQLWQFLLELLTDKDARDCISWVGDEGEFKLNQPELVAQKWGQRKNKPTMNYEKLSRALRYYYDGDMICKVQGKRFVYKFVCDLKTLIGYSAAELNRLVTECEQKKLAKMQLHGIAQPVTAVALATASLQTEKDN
In short, it runs like this: as §1

The target of test [4] is T4, ERG (Homo sapiens, UniProt P11308 1-479).
T4 sequence: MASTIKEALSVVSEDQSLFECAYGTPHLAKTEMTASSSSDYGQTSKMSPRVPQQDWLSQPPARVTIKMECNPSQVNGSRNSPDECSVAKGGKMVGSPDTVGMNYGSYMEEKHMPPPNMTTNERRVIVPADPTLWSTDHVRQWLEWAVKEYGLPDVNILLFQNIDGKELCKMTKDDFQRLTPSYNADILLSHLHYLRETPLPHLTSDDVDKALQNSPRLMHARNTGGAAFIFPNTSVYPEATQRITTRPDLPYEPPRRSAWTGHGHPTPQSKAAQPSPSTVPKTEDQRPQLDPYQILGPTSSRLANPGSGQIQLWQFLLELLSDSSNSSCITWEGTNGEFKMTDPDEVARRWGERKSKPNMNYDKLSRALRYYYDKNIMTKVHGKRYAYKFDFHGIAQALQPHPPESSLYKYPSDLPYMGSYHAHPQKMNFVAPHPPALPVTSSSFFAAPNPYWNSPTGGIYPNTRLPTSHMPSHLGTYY
The essentials:
as §1

The target in test [5] is ELF1 (Homo sapiens, UniProt P32519 1-619). The essentials:
as §1

Test [6] addresses T5, EHF (Homo sapiens, UniProt Q9NZC4 1-300).
T5 sequence: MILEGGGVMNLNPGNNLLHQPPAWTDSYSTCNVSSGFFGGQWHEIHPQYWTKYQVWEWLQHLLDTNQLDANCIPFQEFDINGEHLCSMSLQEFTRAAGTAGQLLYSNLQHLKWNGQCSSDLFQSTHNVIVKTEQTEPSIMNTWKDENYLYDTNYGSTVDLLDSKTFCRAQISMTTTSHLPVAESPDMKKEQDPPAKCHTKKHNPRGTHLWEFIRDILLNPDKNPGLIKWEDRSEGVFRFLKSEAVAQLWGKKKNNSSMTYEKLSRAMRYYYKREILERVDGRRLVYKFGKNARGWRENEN
The essentials: as §1

The target in test [7] is SPI1 (Homo sapiens, UniProt P17947 1-270). In short, it runs like this: as §1
The target in test [8] is SPIB (Homo sapiens, UniProt Q01892 1-262). In short, it runs like this:
as §1

The target of test [9] is T6, ELK3 (Homo sapiens, UniProt P41970 1-407).
T6 sequence: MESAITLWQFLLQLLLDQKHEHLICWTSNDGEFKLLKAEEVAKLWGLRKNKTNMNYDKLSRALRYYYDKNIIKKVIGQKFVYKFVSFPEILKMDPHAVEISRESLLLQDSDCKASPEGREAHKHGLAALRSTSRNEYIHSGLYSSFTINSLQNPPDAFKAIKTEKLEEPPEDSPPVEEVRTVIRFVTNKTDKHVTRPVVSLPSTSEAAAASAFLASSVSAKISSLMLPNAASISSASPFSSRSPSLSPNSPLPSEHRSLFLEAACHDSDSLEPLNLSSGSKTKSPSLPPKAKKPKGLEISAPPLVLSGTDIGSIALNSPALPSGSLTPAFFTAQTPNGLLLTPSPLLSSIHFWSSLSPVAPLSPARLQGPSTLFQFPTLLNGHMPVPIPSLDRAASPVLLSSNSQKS
The essentials: as §1

SPIB, sequence (Q01892 whole entry): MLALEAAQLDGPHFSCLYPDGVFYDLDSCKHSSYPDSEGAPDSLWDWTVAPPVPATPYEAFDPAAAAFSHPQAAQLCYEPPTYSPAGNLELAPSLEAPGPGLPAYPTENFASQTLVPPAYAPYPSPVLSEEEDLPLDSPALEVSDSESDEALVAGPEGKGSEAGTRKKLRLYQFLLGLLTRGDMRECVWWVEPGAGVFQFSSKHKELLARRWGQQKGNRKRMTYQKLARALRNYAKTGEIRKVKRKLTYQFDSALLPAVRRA
ELF1, sequence (P32519 whole entry): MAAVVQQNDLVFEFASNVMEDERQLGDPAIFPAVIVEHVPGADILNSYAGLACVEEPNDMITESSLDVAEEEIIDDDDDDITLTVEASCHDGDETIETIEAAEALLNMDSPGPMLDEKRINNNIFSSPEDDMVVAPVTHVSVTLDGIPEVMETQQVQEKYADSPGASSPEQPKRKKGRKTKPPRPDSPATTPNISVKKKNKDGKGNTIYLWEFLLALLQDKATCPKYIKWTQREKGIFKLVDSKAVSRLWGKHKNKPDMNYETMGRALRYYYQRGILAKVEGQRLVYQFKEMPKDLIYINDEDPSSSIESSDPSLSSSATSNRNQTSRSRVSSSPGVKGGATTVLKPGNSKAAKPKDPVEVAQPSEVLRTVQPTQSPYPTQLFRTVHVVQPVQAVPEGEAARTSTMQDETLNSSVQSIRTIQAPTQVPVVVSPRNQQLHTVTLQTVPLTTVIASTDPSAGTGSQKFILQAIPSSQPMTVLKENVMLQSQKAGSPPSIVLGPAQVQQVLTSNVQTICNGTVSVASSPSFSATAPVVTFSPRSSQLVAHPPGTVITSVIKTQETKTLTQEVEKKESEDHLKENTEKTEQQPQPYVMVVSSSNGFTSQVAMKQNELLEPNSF

Turning to CCCGAC, the binding signal in test [1] was 1.31 fold enrichment (6-mer frequency, TF over GST control); in test [2], 1.28 fold enrichment (6-mer frequency, TF over GST control); in [3] it was 1.39 fold enrichment (6-mer frequency, TF over GST control); in [4], 1.43 fold enrichment (6-mer frequency, TF over GST control); in test [5] it was 1.42 fold enrichment (6-mer frequency, TF over GST control); in test [6] it was 1.31 fold enrichment (6-mer frequency, TF over GST control). Moreover, the binding signal in test [7] was 1.29 fold enrichment (6-mer frequency, TF over GST control); in test [8], 1.44 fold enrichment (6-mer frequency, TF over GST control); in test [9], 1.43 fold enrichment (6-mer frequency, TF over GST control).

Take GTTCTA: the binding signal was 1.16 fold enrichment (6-mer frequency, TF over GST control) in [1]; 1.28 fold enrichment (6-mer frequency, TF over GST control) in [2]; 1.22 fold enrichment (6-mer frequency, TF over GST control) in test [3]; 1.24 fold enrichment (6-mer frequency, TF over GST control) in test [4]; 1.31 fold enrichment (6-mer frequency, TF over GST control) in test [5]; 1.12 fold enrichment (6-mer frequency, TF over GST control) in [6]. For the same sequence, the binding signal in test [7] is 1.12 fold enrichment (6-mer frequency, TF over GST control); in [8], 1.32 fold enrichment (6-mer frequency, TF over GST control); in [9], 1.23 fold enrichment (6-mer frequency, TF over GST control).

Regarding TAATAC, the binding signal in test [1] is 1.11 fold enrichment (6-mer frequency, TF over GST control); in test [2], 1.07 fold enrichment (6-mer frequency, TF over GST control); in test [3] it was 1.04 fold enrichment (6-mer frequency, TF over GST control); in test [4], 1.09 fold enrichment (6-mer frequency, TF over GST control); in test [5] it was 1.13 fold enrichment (6-mer frequency, TF over GST control); in [6], 1.13 fold enrichment (6-mer frequency, TF over GST control). For the same sequence, the binding signal is 1.05 fold enrichment (6-mer frequency, TF over GST control) in [7]; 1.06 fold enrichment (6-mer frequency, TF over GST control) in [8]; 1.04 fold enrichment (6-mer frequency, TF over GST control) in test [9].

Consider CGACTC, for which the binding signal in test [1] is 1.37 fold enrichment (6-mer frequency, TF over GST control); in [2], 1.42 fold enrichment (6-mer frequency, TF over GST control); in [3], 1.53 fold enrichment (6-mer frequency, TF over GST control); in test [4], 1.39 fold enrichment (6-mer frequency, TF over GST control); in test [5], 1.45 fold enrichment (6-mer frequency, TF over GST control); in [6], 1.43 fold enrichment (6-mer frequency, TF over GST control). The binding signal is 1.35 fold enrichment (6-mer frequency, TF over GST control) in [7]; 1.56 fold enrichment (6-mer frequency, TF over GST control) in [8]; 1.43 fold enrichment (6-mer frequency, TF over GST control) in test [9].

As to AATAGC, the binding signal was 1.17 fold enrichment (6-mer frequency, TF over GST control) in test [1]; 1.14 fold enrichment (6-mer frequency, TF over GST control) in test [2]; 1.17 fold enrichment (6-mer frequency, TF over GST control) in [3]; 1.12 fold enrichment (6-mer frequency, TF over GST control) in test [4]; 1.09 fold enrichment (6-mer frequency, TF over GST control) in test [5]; 1.23 fold enrichment (6-mer frequency, TF over GST control) in test [6]. In addition, the binding signal in test [7] is 1.15 fold enrichment (6-mer frequency, TF over GST control); in [8], 1.16 fold enrichment (6-mer frequency, TF over GST control); in test [9], 1.1 fold enrichment (6-mer frequency, TF over GST control).

Take CTGTTA: the binding signal was 1.22 fold enrichment (6-mer frequency, TF over GST control) in test [1]; 1.24 fold enrichment (6-mer frequency, TF over GST control) in test [2]; 1.32 fold enrichment (6-mer frequency, TF over GST control) in test [3]; 1.28 fold enrichment (6-mer frequency, TF over GST control) in test [4]; 1.24 fold enrichment (6-mer frequency, TF over GST control) in test [5]; 1.26 fold enrichment (6-mer frequency, TF over GST control) in [6]. Besides, the binding signal in [7] was 1.27 fold enrichment (6-mer frequency, TF over GST control); in test [8], 1.27 fold enrichment (6-mer frequency, TF over GST control); in [9], 1.32 fold enrichment (6-mer frequency, TF over GST control).

CTTATG: the binding signal in test [1] was 1.52 fold enrichment (6-mer frequency, TF over GST control); in test [2] it was 1.56 fold enrichment (6-mer frequency, TF over GST control); in test [3] it was 1.4 fold enrichment (6-mer frequency, TF over GST control); in test [4], 1.45 fold enrichment (6-mer frequency, TF over GST control); in [5], 1.38 fold enrichment (6-mer frequency, TF over GST control); in [6], 1.39 fold enrichment (6-mer frequency, TF over GST control). The binding signal is 1.45 fold enrichment (6-mer frequency, TF over GST control) in [7]; 1.59 fold enrichment (6-mer frequency, TF over GST control) in [8]; 1.46 fold enrichment (6-mer frequency, TF over GST control) in test [9].

As to TTCTCA, the binding signal is 1.36 fold enrichment (6-mer frequency, TF over GST control) in [1]; 1.31 fold enrichment (6-mer frequency, TF over GST control) in test [2]; 1.33 fold enrichment (6-mer frequency, TF over GST control) in [3]; 1.26 fold enrichment (6-mer frequency, TF over GST control) in [4]; 1.29 fold enrichment (6-mer frequency, TF over GST control) in test [5]; 1.19 fold enrichment (6-mer frequency, TF over GST control) in [6]. The binding signal in [7] is 1.32 fold enrichment (6-mer frequency, TF over GST control); in test [8], 1.31 fold enrichment (6-mer frequency, TF over GST control); in test [9], 1.27 fold enrichment (6-mer frequency, TF over GST control).

The record behind these values is PMC7862700, “An all-to-all approach to the identification of sequence-specific readers for epigenetic DNA modifications on cytosine”.
